SMN2 splice enh: SMN2 splice variant enhancement. HEK293 SMN2-luciferase splicing reporter, luminescence, 30-36 h. Potency, µM (series often up to 46.1 µM), most hits filed as activators. 210,000 compounds, 2.8% hits; note: nearly all actives have a fitted effect of over 55% in size
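HEK293 cells carry an SMN2 minigene-luciferase reporter in which exon 7 inclusion puts luciferase in frame. Cells were seeded at 2000 cells/well, attached for 10-12 hours, then exposed to compounds for 30-36 hours at 37C before ONE-Glo luminescence.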
FLuc modulator: counter-screen for miR-21 project: firefly luciferase inhibitors or activators; 360,000 compounds, 6.9% hits; Potency, µM (top dose mostly 57.5 µM), usual class: inhibitors; purified FLuc, Km substrates, luminescence inhibition; note: nearly all actives have a fitted effect of over 55% in size
Target sequence (P08659 whole entry, looked up): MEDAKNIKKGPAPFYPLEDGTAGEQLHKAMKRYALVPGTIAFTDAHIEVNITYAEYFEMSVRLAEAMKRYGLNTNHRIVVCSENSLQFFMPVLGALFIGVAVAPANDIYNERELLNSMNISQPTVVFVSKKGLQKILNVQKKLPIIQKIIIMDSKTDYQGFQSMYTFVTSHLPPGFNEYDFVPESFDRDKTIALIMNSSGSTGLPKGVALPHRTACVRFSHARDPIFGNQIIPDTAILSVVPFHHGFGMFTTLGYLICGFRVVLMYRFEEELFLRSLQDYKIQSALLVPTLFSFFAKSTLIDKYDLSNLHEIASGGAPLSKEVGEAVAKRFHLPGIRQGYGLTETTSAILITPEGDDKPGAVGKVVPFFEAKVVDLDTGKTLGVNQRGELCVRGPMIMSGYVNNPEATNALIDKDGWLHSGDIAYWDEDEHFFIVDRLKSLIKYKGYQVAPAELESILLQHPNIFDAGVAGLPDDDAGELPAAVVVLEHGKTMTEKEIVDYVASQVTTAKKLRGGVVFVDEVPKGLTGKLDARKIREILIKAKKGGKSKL
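Purified P. pyralis luciferase, 10 nM final, with Km-level 10 uM D-luciferin and 10 uM ATP in 50 mM Tris acetate pH 7.5, 10 mM Mg acetate, 0.01% Tween-20, 0.05% BSA; 6-point qHTS titration about 60 µM downward; luminescence read.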
KinaseGlo FLuc: blocks Kinase-Glo luciferase, a counter-screen artifact. Q27757. Kinase-Glo luciferase, ATP luminescence, 8 min. Potency, µM (top dose mostly 38.3 µM), actives largely listed as inhibitors. 200,000 compounds, 0.28% hits; note: nearly all actives have a fitted effect of over 60% in size
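Kinase-Glo luciferase light output from ATP and luciferin was measured with 10 uM ATP, within the enzyme's linear range. Buffer: 50 mM imidazole pH 7.2, 50 mM KCl, 7 mM MgCl2, 0.01% Tween 20, 0.05% BSA; luminescence read after 8 min at ambient temperature.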
ELG1 genotox: genotoxicity induction in ELG1-luciferase HEK293T cells | 330,000 compounds, 1.3% hits | AID 504466 | HEK293T ELG1-luciferase reporter, luminescence, 16 h | Potency, µM (titrated, usually from 46 µM), hits mostly activators; note: nearly all actives have a fitted effect of over 60% in size
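Screening used a luciferase reporter fused to human ELG1 in HEK293T cells. Luminescence was read on a CCD plate imager after 16 hr exposure and 30 min ONE-Glo incubation.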
Rab9 prom act: activates the Rab9 promoter | Huh7 Rab9 promoter-luciferase reporter, luminescence, 24 h | Potency, µM (series often up to 9.22 µM), hits mostly activators | 320,000 compounds, 2.8% hits; note: nearly all actives have a fitted effect of over 60% in size
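Quantitative HTS format; Huh7 Rab9-luciferase reporter cells (1500/well) receive compound 2 h post-plating, incubate 24 h at 37 °C, then get luciferase reagent for 10 min before luminescence reading.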
NPC1 prom act: NPC1 promoter activation. Potency, µM (highest dose often 9.22 µM), usual class: activators. 320,000 compounds, 2.4% hits. Huh7 NPC1 promoter luciferase reporter, 24 h. AID 485313; note: nearly all actives have a fitted effect of over 60% in size
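Stably transfected Huh7 (NPC1 promoter→luciferase), 1500 cells/well in Opti-MEM + 10% FBS, 2 h settle, then compound 24 h at 37 °C. Luminescence after 10 min with Amplite reagent.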
A number is an active result; – = inactive; ? = inconclusive; · = not tested or not shown; [ ] = another dose, or the depositor's remark. In the library only some 7.5% were active in any assay of this set; here they are far more common. Calls come from the whole dose curve; as a rule, active = well fitted curve in the direction sought with a large enough effect; inconclusive = small, poorly fitted or top-dose-only effect, or another doubt; inactive = no such curve, though single readings can be large; an effect the other way counts as inactive or inconclusive.

SMILES	SMN2 splice enh	FLuc modulator	KinaseGlo FLuc	ELG1 genotox	Rab9 prom act	NPC1 prom act
CCOC(=O)C(=O)N=Nc1c(O)n(C)c2ccccc12	·	–	–	–	–	–
O=c1oc(-c2cccnc2)nc2ccccc12	–	–	–	–	–	–
C=C1C=C(C(F)F)n2ncc(C(=O)NCCc3ccc(OC)c(OC)c3)c2N1	·	–	·	·	·	·
COc1ccc2c(c1)CC/C2=N\OC(=O)c1ccccc1OC	–	3µM	–	?	–	–
O=[N+]([O-])c1cccc(-c2noc(-c3cccs3)n2)c1	·	2.7µM	·	15µM	2.5µM	3.5µM
C#CCOC(=O)NC(/C=C/CCCC)c1ccccc1 (stereo not given)	–	·	–	·	·	·
Cc1cccc(C)c1NC(=O)c1cc(S(=O)(=O)N2CCc3ccccc3C2)ccc1F	·	–	·	·	·	·
O=C1OC(c2ccc(F)cc2)=N/C1=C\c1ccc(Br)o1	–	6.01µM	–	–	–	–
CC(C)[C@@H](CC(=O)N[C@@H]1CCCC[C@H]1C(=O)N[C@H](CC(=O)N[C@@H](CCC(=O)O)CC(=O)O)Cc1ccccc1)NC(=O)C[C@H](Cc1ccccc1)NC(=O)[C@@H]1CCCC[C@H]1N	–	·	–	·	·	·
O=S(=O)(NCCc1csc2nc(-c3ccc(Cl)cc3)nn12)c1ccc(Oc2ccccc2)cc1	·	–	·	·	·	·
COc1ccc(C(=O)CNc2cccc(F)c2)cc1	·	11µM	·	?	–[1.84 µM]	?
COCC(C)n1c(C)cc(C(=O)CSc2nnc(N)s2)c1C (stereo not given)	?	8.49µM	–	8.2µM	3.98µM	?
CCc1ccc2oc(C(=O)Nc3cccc(Cl)c3C)cc(=O)c2c1	–	–	·	·	·	·
O=C(Nc1nnc(-c2ccccc2)s1)c1ccccc1F	·	10.7µM	·	?	1.12µM	2.51µM
O=C(NCc1ccccc1Cl)C1CCN(S(=O)(=O)c2ccc3c(c2)CCCN3C(=O)C2CCC2)CC1	·	–	·	·	·	·
CC(=O)N/N=C/c1cc(C)n(-c2ccc(Br)cc2)c1C	–	–	–	–	–	–
COc1ccc(-n2cc(CN3CCCC3)c(-c3cccc(F)c3)n2)cc1	·	?	–	–	–	–
CCOc1ccccc1OCCCn1c(-c2ccc(Cl)cc2)nc2ccccc2c1=O	–	–	·	·	·	·
O=C(COc1cccc(C(F)(F)F)c1)N1CCN(c2ccc(O)cc2)CC1	–	–	–	–	–	–
COc1cccc(C(=O)c2cn(CC(=O)Nc3cccc(Cl)c3C)c3nc(C)ccc3c2=O)c1	·	–	·	·	·	·
CCN1CCN(Cc2c(O)ccc3c2O/C(=C\C=C\c2ccccc2)C3=O)CC1	–	11µM	–	–	–	–
CC(C)(C)c1ccc(/C=N/N2C(=O)CSC2=S)cc1	·	16.9µM	·	–	–	–
Cc1cc(C)cc(Nc2ncc3c(n2)CCCC3=O)c1	2.51µM	3.38µM	–	?	3.98µM	3.98µM
C=CCC(C)(O)C#Cc1ccccc1 (stereo not given)	–	·	–	·	·	·
COc1ccc(S(=O)(=O)N2CCC(C(=O)NC(C)c3ccccc3)CC2)cc1 (stereo not given)	–	–	·	·	·	·
SMILES	SMN2 splice enh	FLuc modulator	KinaseGlo FLuc	ELG1 genotox	Rab9 prom act	NPC1 prom act
COc1cccc(N2CCN(CC(=O)Nc3ccccc3C(=O)NCc3ccccc3)CC2)c1	·	–	·	–	–	–
COc1ccc(/C=N\Nc2ncc(F)c(N3CCOCC3)n2)cc1OC	·	11µM	·	–	–	–
O=C(COC(=O)C1CCCCC1)Nc1ccc(N2CCCCC2)cc1	–	21µM	–	–	–	–
Cc1ccc(-n2ncc3c(SCc4ccccc4)ncnc32)cc1	11.2µM	10.7µM	–	?	?	3.98µM
Cc1nc2nc(COc3ccccc3)[nH]n2c(=O)c1Cl	–	19µM	–	–	–	–
CCOc1ccc(CNC(=O)Cn2nc(C)n3cccc3c2=O)cc1	·	–	·	·	·	·
O=c1oc(-c2cccc(S(=O)(=O)N3CCOCC3)c2)nc2ccccc12	–	–	–	–	–	–
CCCCc1nc2cc(C(=O)N(C)CCc3cn[nH]c3)ccc2o1	·	?	·	–	–	–
CC(OC(=O)c1ccc(NC(=O)CC#N)cc1)C(=O)NC(c1ccccc1)c1ccccc1 (stereo not given)	·	·	·	–	·	·
Cc1ccc(N(Cc2cc3ccccc3[nH]c2=O)C(=O)c2cccc(Cl)c2)cc1	–	–	·	·	·	·
COc1ccc(NC(=O)c2ccc(CNS(=O)(=O)c3ccc4c(c3)C(C)(C)C(=O)N4C)cc2)cc1	·	–	·	·	·	·
Cc1cc(C(=O)CSc2nnnn2C)c(C)n1CCc1ccc(F)cc1	–	–	–	–	–	–
CCOc1ccc(/C=C\C(C)=N\O)cc1	16µM	8.5µM	–	10µM	2.2µM	2µM
CCOC(=O)c1ccc(NC(=O)CN2C(=O)CSC(C)C2=O)cc1 (stereo not given)	–	16.9µM	–	–	–	–
COc1ccccc1N(CC(=O)NCc1ccccc1C)S(=O)(=O)c1ccc(C)cc1	·	–	·	–	–	–
O=C(CSc1ncc(-c2ccccc2)[nH]1)Nc1ccccc1F	–	27µM	–	?	–	–
Nc1ccc2oc(-c3ccccn3)nc2c1	2.8µM	19µM	?	?	?	?
O=C(Nc1cccc(Br)c1)c1cc(-c2ccc3c(c2)OCCO3)on1	·	0.67µM	·	·	·	·
COc1ccc(-c2nn(-c3ccccc3)cc2/C=N/Nc2ccc(Cl)c(C(=O)O)c2)cc1OC	·	13µM	·	–	–	–
COc1cc(CCC(C)=O)ccc1OC(=O)c1c(F)cccc1Cl	·	12µM	·	?	2.5µM	?
O=C(NCCc1ccccc1)c1nnc(Cc2cccc(F)c2)o1	·	–	·	·	·	·
CC(=O)Nc1ccccc1OCC(=O)c1ccc2c(c1)OCO2	·	–	·	?	3.2µM	3.5µM
Cc1ccc2nc(/C(C#N)=C/c3ccc(O)c(O)c3)[nH]c2c1	·	19µM	·	?	?	–
COC(=O)N/N=C/c1cc(C)n(-c2ccc(Br)cc2)c1C	·	?	·	–	–	–
Cc1ccc(C)c(OCc2cc(C(=O)N3CCN(c4ccccc4)CC3)no2)c1	·	19µM	·	–	3.98µM	2.82µM
SMILES	SMN2 splice enh	FLuc modulator	KinaseGlo FLuc	ELG1 genotox	Rab9 prom act	NPC1 prom act
O=C(CSc1nc2cc3ccccc3cc2[nH]1)Nc1cccc(C(F)(F)F)c1	–	–	·	·	·	·
Cc1ccc2ncccc2c1	–	–	·	–	–	–
c1ccc2oc(-c3csc(N4CCOCC4)n3)cc2c1	3.2µM	0.76µM	–	?	0.5µM	1.3µM
O=C(N/N=C/c1cn(-c2cccs2)nc1-c1ccccc1)c1ccccc1Cl	20µM	12µM	–	–	–	–
CC(=O)c1ccc(OCCCC(=O)Nc2ccc3c(c2)OCCO3)cc1	·	–	·	–	–	–
O=C(NCCc1ccccc1)c1cnc2sccn2c1=O	13µM	17µM	–	?	3.5µM	?
COc1ccc(NC(=O)CSc2nc3ccccc3c(=O)[nH]2)cc1S(N)(=O)=O	·	19µM	·	–	–	–
Cc1cc(N)n2ncc(-c3cccc(Br)c3)c2n1	–	15µM	–	16µM	2.8µM	?
Cc1ccc(NC(=O)c2ccc3c(=O)n4c(nc3c2)CCCCC4)nc1	·	?	·	–	?	–

Screening data deposited in PubChem by National Center for Advancing Translational Sciences (NCATS).
